The values below come from PubChem BioAssay (EPA / NIEHS).

Records with an inconclusive call do not appear. Activity calls are given as the source filed them. Rule for the calls: active = hit-call score of the fitted dose curve at least 0.9, where 1 is the maximum; inconclusive = response in the unintended direction; inactive = score below 0.9.

The nature of experiment [1]: TOX21_p53_BLA_p4_viability: Viability Assessment in the Tox21 HCT-116 p53 Agonism Beta-lactamase Assay, Phase 4 (AID 2283597).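 Note: hits lower the luminescence signal meaning cytotoxicity.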 The method in brief:
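In this multiplexed secondary endpoint, HCT116 cells (4000 per well, compound at 5 h, 16 h treatment) received CellTiter-Glo after the beta-lactamase read. Luminescence after 30 min RT reflects ATP, and falling signal marks cytotoxicity.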

The target of experiment [2] is Cellular tumor antigen p53 (Homo sapiens) (UniProt P04637). Description: TOX21_p53_BLA_p4_ratio: Tox21 HCT-116 p53 Agonism Beta-lactamase Assay, Ratio, Phase 4 (AID 2283601). The method in brief: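 HCT116 cells carrying an inducible beta-lactamase reporter were plated at 4000 cells/well, rested 5 h, then exposed to compounds in DMSO (217-fold dilution) for 16 h at 37C. CCF4-AM substrate was loaded 2 h at room temperature; 460/530 nm emission ratio scored gain-of-signal versus DMSO.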

The target is the same in experiment [3]. Kind of experiment: TOX21_p53_BLA_p5_ratio: Tox21 HCT-116 p53 Agonism Beta-lactamase Assay, Ratio, Phase 5 (AID 2283599). The method in brief: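 HCT-116 cells carrying a p53-inducible beta-lactamase reporter were seeded at 4000 cells/well and dosed after 5 h with compound in DMSO (217-fold dilution). After 16 h at 37C, CCF4-AM substrate was added for 2 h, and the 460/530 nm emission ratio was scored as gain-of-signal versus DMSO.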

Experiment [4] has the same target. Description: TOX21_p53_BLA_p3_ratio: Tox21 HCT-116 p53 Agonism Beta-lactamase Assay, Ratio, Phase 3 (AID 2283596). The method in brief:
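Cells were seeded at 4000/well, rested 5 h at 37C, then dosed with DMSO compound solutions (217-fold dilution) for 16 h. CCF4-AM substrate was loaded for 2 h at room temperature, and the 460/530 nm emission ratio was fitted for gain of signal versus DMSO.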

Experiment [5] is described as follows: TOX21_p53_BLA_p5_viability: Viability Assessment in the Tox21 HCT-116 p53 Agonism Beta-lactamase Assay, Phase 5 (AID 2283600). The essentials:
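Here cell health was gauged by ATP levels in wells holding 4000 cells, each treated 16 h with DMSO-delivered compounds at 217-fold dilution; reduced luminescence marked toxicity.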

For experiment [6], the target named is Thyroid hormone receptor alpha (Rattus norvegicus) + Thyroid hormone receptor beta (Rattus norvegicus) (UniProt P18113+P63059). Kind of experiment: TOX21_TR_LUC_GH3_Antagonist_Followup: Tox21 GH3 Thyroid Hormone Receptor Antagonism Luciferase Follow-Up Assay (AID 2283942). The method in brief: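 In a GH3 luciferase reporter line, test chemicals spanning 92 uM to 5nM final are co-incubated 24 h with 1.0 nM T3. Activity is expressed as relative luminescence units and analysed relative to DMSO.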

Experiment [7] in a line: TOX21_TRB_BLA_Antagonist_Followup_viability: Viability Assessment in the Tox21 Thyroid Hormone Receptor beta Antagonism Beta-lactamase (BLA) Follow-Up Assay (AID 2283961). The essentials:
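In the same wells as the reporter read, cell health was gauged by CellTiter-Glo ATP luminescence, with signal loss indicating reduced viability. Cells had been exposed to test compounds for 18 h.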

In experiment [8] the target is Retinoic acid receptor RXR-alpha (Homo sapiens) (UniProt P19793). Description: TOX21_TR_RXR_BLA_Antagonist_Followup_ratio: Tox21 Thyroid Hormone Receptor beta Retinoid X Receptor alpha (RXRa) Antagonism Beta-lactamase (BLA) Follow-Up Assay, Ratio (AID 2283972). The essentials:
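Compounds were tested in triplicate at 11 concentrations on RXRa-bla HEK293T cells for 16 h. Substrate cleavage ratio, normalized to DMSO, gave the endpoint.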

Experiment [9] can be described thus: TOX21_TR_RXR_BLA_Antagonist_Followup_viability: Viability Assessment in the Tox21 Thyroid Hormone Receptor beta Retinoid X Receptor alpha (RXRa) Antagonism Beta-lactamase (BLA) Follow-Up Assay (AID 2283979). The essentials:
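RXRa-UAS-bla HEK293T cells seeded 2,500/well in phenol red-free DMEM with 2% charcoal-stripped FBS, attached 5 h, then exposed to compounds at 11 concentrations in triplicate for 16 h at 37C/5% CO2. Viability read by CellTiter-Glo ATP luminescence; bidirectional fit versus DMSO.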

Cellular tumor antigen p53 (Homo sapiens), sequence (P04637 whole entry, looked up): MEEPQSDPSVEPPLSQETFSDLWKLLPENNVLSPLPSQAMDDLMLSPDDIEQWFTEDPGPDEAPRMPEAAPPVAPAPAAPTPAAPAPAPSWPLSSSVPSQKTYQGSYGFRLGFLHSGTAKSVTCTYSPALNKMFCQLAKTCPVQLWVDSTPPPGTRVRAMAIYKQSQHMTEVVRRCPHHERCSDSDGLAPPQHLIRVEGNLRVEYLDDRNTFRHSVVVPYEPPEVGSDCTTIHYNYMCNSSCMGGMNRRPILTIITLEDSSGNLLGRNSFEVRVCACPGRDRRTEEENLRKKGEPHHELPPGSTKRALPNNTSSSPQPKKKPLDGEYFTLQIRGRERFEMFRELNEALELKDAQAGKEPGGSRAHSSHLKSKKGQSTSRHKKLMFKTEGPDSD
Retinoic acid receptor RXR-alpha (Homo sapiens), sequence (P19793 whole entry, looked up): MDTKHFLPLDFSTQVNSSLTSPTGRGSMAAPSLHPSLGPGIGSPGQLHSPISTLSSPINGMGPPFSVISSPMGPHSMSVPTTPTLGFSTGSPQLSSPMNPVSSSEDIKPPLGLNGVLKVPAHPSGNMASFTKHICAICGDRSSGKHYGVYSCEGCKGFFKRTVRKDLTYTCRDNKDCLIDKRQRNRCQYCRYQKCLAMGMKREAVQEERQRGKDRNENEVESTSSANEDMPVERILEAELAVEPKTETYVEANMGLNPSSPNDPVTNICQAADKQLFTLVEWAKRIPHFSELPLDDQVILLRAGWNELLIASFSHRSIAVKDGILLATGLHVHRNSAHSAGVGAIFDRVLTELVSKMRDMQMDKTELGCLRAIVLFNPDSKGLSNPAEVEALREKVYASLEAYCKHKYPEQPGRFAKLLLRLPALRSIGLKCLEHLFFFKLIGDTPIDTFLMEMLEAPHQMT

With `C=CCc1cc(OC)c(O)c(C(=O)NCCO)c1`, the outcome in experiment [1] and in [2] was inactive.
As for `COC(=O)N[C@H](C(=O)N[C@@H](Cc1ccccc1)[C@@H](O)CN(Cc1ccc(-c2ccccn2)cc1)NC(=O)[C@@H](NC(=O)OC)C(C)(C)C)C(C)(C)C`, the call in experiment [1], in [3] and in experiment [2] was inactive.
`FC(F)(F)c1ccccc1Cl`: the outcome in [1] and in experiment [2] was inactive.
Consider `ClC/C=C\CCl`, for which the outcome in experiment [4] and in experiment [2] was inactive.
On to `CC(=O)[C@@]1(O)CC[C@H]2[C@@H]3C=C(Cl)C4=CC(=O)[C@@H]5C[C@@H]5[C@]4(C)[C@H]3CC[C@@]21C`, for which the call in experiment [1] and in experiment [5] was inactive.
Turning to `CC(C(=O)O)c1ccc2c(c1)CC(=O)c1ccccc1S2` (configuration not stated), the result in experiment [1] and in experiment [2] was inactive.
Take `C=Cc1ccccn1`: the compound was classed as inactive in experiment [1] and in [2].
In the case of `NC(=O)[C@@H]1C[C@]2(NC(=O)NC2=O)c2cc(F)ccc2O1`, the compound was called inactive in experiment [1], in experiment [3], in experiment [5] and in experiment [2].
`CCCCCCCC/C=C\CCCCCCCC(=O)OCCOC(=O)CCCCCCC/C=C\CCCCCCCC`: the compound was called inactive in experiment [1], in experiment [3], in [5] and in experiment [2].
`CN1CCC(=C2c3ccccc3CCc3sccc32)CC1`: the result in [1] was inactive.
As for `CC(C)(O/N=C(\C(=O)N[C@@H]1C(=O)N2C(C(=O)[O-])=C(C[n+]3ccccc3)CS[C@H]12)c1csc(N)n1)C(=O)O`, the compound was called inactive in [1], in experiment [3], in experiment [5] and in [2].
As for `O=C(O)C=Cc1ccc(C=CC(=O)O)cc1`, in experiment [1], the outcome was inactive.
Take `CCCCCCCCCCCc1ccccc1`: the compound was called inactive in [1] and in [2].
For `NNc1nnc(NN)c2ccccc12`, the result in [1], in experiment [3], in [5] and in experiment [2] was inactive.
For `CS(=O)(=O)NC(=O)CCC/C=C\C[C@H]1C(=O)C[C@@H](O)[C@@H]1/C=C/[C@H](O)COc1ccccc1`, the compound was called inactive in experiment [1] and in experiment [3].
Turning to `C[C@H]1c2cccc(O)c2C(O)=C2C(=O)[C@]3(O)C(O)=C(C(N)=O)C(=O)[C@@H](N(C)C)[C@@H]3[C@@H](O)[C@@H]21`, the outcome in experiment [1] and in experiment [2] was inactive.
In the case of `O=C(O)c1cc(O)c2c(c1)[O][Bi][O]2`, the call in experiment [1] was inactive.
For the compound `O=[N+]([O-])c1cc(Cl)c(Cl)c(Cl)c1Cl`, the outcome in experiment [1] and in [2] was inactive.
In the case of `ClCCl`, the compound was classed as inactive in [1], in experiment [3] and in experiment [2].
Turning to `CC(C(=O)O)c1ccc(CC2CCCC2=O)cc1` (configuration not stated), the compound was classed as inactive in experiment [1], in experiment [3], in experiment [5] and in experiment [2].
Consider `NC(=O)Oc1ccc(Cc2ccccc2)cc1`, for which the call in experiment [1] and in experiment [2] was inactive.
Regarding `Nc1ccc([N+](=O)[O-])c(N)c1`, the result in experiment [1] and in experiment [2] was inactive.
With `Nc1ccc(C(=O)O)c(O)c1`, the outcome in experiment [1], in experiment [3], in [5] and in experiment [2] was inactive.
On to `C=CCC=CC`, for which the result in experiment [1] and in experiment [2] was inactive.
As for `COc1ccc(-c2cc(=S)ss2)cc1`, the compound was classed as inactive in experiment [1] and in [2].
Regarding `C=CC(=O)CC`, the compound was called inactive in [1] and in experiment [3].
Consider `Cc1cccc(C)c1NC(=O)CN1CCCC1`, for which the call in experiment [1], in experiment [3] and in [2] was inactive.
As for `NNc1nnc(Cc2ccncc2)c2ccccc12`, the result in [4], in [6], in [7], in experiment [8] and in [9] was inactive.
For `CN(C)Cc1ccccc1`, the result in experiment [3], in experiment [5] and in experiment [2] was inactive.
For `CN1CCC[C@@H]1Cc1c[nH]c2ccc(CCS(=O)(=O)c3ccccc3)cc12`, the result in [3] was inactive.
As for `Cc1ccc(C)cc1`, the compound was called inactive in [5].
On to `CC(C)CCOC(=O)C=Cc1ccccc1`, for which the result in experiment [3] and in experiment [5] was inactive.
Take `CCCCc1cc2ccccc2c(OCCN(C)C)n1`: the outcome in experiment [5] and in experiment [2] was inactive.
Regarding `O=C(CS(=O)Cc1ccco1)NC/C=C\COc1cc(CN2CCCCC2)ccn1` (configuration not stated), the outcome in [3] and in [2] was inactive.
For the compound `C[C@H]1NCc2cc(-c3ccc4c(=O)c(C(=O)O)cn(C5CC5)c4c3OC(F)F)ccc21`, the result in [3] and in experiment [5] was inactive.
`C1CCc2nnnn2CC1`: the result in experiment [3] and in experiment [5] was inactive.
For `Nc1ccc(S(=O)(=O)Nc2ccccc2)cc1`, the result in [3] and in [2] was inactive.
On to `C=CC(C)(O)CCCC(C)CCCC(C)CCCC(C)C` (configuration not stated), for which the result in experiment [5] was inactive.
With `CCO/C([O-])=N/c1c[n+](N2CCOCC2)no1`, the outcome in [3], in experiment [5] and in experiment [2] was inactive.
